{
  "source": "PubChem BioAssay AID485346",
  "about": "(Sanford-Burnham Center for Chemical Genomics, 2010)",
  "note": "Hit rate of the full screen: of about 330,000 compounds, about 10,000 (3%) were called active.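 The calls were made as follows: active = inhibition of at least 50% at 8 µM in the primary screen; inactive = the rest.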 Shown is part of a subset that was picked to be rich in actives.",
  "data": [
    {"target": "Protein Mdm4 (Homo sapiens) + E3 ubiquitin-protein ligase Mdm2 (Homo sapiens) (UniProt O15151+Q00987)", "sequence (O15151 whole entry, looked up)": "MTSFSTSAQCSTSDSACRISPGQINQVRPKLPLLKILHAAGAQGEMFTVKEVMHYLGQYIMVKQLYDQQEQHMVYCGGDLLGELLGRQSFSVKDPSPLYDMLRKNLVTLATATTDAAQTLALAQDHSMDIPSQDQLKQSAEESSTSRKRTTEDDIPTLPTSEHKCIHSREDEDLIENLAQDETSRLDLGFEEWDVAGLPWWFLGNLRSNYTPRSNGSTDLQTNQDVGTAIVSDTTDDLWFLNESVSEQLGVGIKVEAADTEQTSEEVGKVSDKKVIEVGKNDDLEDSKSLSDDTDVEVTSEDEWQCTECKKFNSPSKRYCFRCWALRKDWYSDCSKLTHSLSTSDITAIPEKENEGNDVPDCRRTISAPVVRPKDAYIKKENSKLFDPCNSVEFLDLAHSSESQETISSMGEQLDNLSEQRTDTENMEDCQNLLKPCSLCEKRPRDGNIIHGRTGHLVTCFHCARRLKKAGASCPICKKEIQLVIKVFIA", "sequence (Q00987 whole entry, looked up)": "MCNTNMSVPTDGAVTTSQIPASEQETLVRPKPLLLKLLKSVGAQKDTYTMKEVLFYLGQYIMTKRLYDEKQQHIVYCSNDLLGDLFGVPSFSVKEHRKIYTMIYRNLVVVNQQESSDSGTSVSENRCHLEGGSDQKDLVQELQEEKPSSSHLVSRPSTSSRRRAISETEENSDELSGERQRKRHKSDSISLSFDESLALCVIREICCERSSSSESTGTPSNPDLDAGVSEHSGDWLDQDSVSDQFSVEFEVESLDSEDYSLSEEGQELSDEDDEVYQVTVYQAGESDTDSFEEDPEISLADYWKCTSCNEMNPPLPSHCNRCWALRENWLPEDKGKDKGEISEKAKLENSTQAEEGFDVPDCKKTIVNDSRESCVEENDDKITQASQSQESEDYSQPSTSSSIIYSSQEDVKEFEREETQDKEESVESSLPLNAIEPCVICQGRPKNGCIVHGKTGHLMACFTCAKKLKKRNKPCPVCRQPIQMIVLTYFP", "assay": "disruptors of Mdm2/MdmX RING complex – cell-based, luminescence, split luciferase, SaOS-2, uHTS, primary screen (AID 485346)", "conditions": "SaOS-2 split-luciferase Mdm2/MdmX complementation, at 8 µM, stronger effect = higher value", "values": [
      {"smiles": "Cc1ccccc1-c1ccc(Nc2ccc(C(=O)N3CCOCC3)cc2)nn1", "inhibition": "0.851% (inactive)"},
      {"smiles": "O=C(c1[nH]ncc1-c1ccc(Cl)cc1)C1CO1", "note": "(stereo not drawn)", "inhibition": "78.2% (active)"},
      {"smiles": "CC(=O)Oc1c(C(=O)c2nnc(C)o2)c(=O)n(Cc2ccccc2)c2ccccc12", "inhibition": "53.7% (active)"},
      {"smiles": "C/C(=N\\NC(=O)c1ccoc1C)c1ccccc1O", "inhibition": "49.2% (inactive)"},
      {"smiles": "Cc1cc(C)nc(N/N=C/c2c(C)oc3ccccc23)n1", "inhibition": "33.3% (inactive)"},
      {"smiles": "O=C(NNC1=C(C(=O)C(F)(F)F)CCC1)c1ccncc1", "inhibition": "8.09% (inactive)"},
      {"smiles": "COc1cc2c(cc1OC)CN(C(=O)c1ccc(S(=O)(=O)N3CCCCCC3)cc1)CC2", "inhibition": "11% (inactive)"},
      {"smiles": "CC(=NCc1ccco1)C1=C(O)c2ccccc2C1=O", "inhibition": "-27.5% (inactive)"},
      {"smiles": "C/C(=N\\OCC(=O)O)c1ccc(Cl)cc1", "inhibition": "-3.73% (inactive)"},
      {"smiles": "COc1ccc2sc(N(CCCN(C)C)C(=O)c3ccc(S(=O)(=O)N(C)C4CCCCC4)cc3)nc2c1", "inhibition": "19.3% (inactive)"},
      {"smiles": "NC(N)=N/N=C/c1ccc(OCc2ccc(Cl)cc2Cl)cc1", "inhibition": "97.6% (active)"},
      {"smiles": "COc1cc(C(C(=O)NC2CCCC2)N(Cc2ccccc2)C(=O)c2snc(C(N)=O)c2N)ccc1O", "note": "(stereo not drawn)", "inhibition": "21.6% (inactive)"},
      {"smiles": "Cc1ccc(C(=O)Nc2sc(Cc3ccc4c(c3)OCO4)c(C)c2C(N)=O)cc1", "inhibition": "75.3% (active)"},
      {"smiles": "Cc1nc2ccccc2nc(C)c1=NOCc1ccc(Cl)cc1Cl", "inhibition": "22.9% (inactive)"},
      {"smiles": "O=C(NCc1ccccc1)C1C(=O)N(Cc2ccccc2)C(=O)C1C1(O)CCCC1", "note": "(stereo not drawn)", "inhibition": "13% (inactive)"},
      {"smiles": "COc1cc(OC)cc(-c2sc3ccc(OC)cc3c2-c2ccc3cc[nH]c3c2)c1", "inhibition": "13.6% (inactive)"},
      {"smiles": "CCc1ccc(-c2cc3c(=O)n(CC(=O)NCCCN4CCN(Cc5ccccc5)CC4)nc(C)n3n2)cc1", "inhibition": "97.4% (active)"},
      {"smiles": "COc1ccc(CCNC(=O)CSc2nc(C)nc3c2oc2ccccc23)cc1OC", "inhibition": "-0.689% (inactive)"},
      {"smiles": "Cc1cn(COC/C=C/c2ccccc2)c(=O)[nH]c1=O", "inhibition": "7.02% (inactive)"},
      {"smiles": "CC(Oc1ccc2ccccc2c1)C(=O)NNC(=S)NC(=O)c1ccco1", "note": "(stereo not drawn)", "inhibition": "19.6% (inactive)"},
      {"smiles": "CCCc1cc(=O)[nH]c(SCC(=O)Nc2ccc(C(=O)Nc3ccccc3OC)cc2)n1", "inhibition": "21.4% (inactive)"},
      {"smiles": "CCOC(CNC(=O)C1CCN(S(=O)(=O)c2ccc3nc4c(c(C(=O)O)c3c2)CC(C)CC4)CC1)OCC", "note": "(stereo not drawn)", "inhibition": "14.5% (inactive)"},
      {"smiles": "Cc1ccc(-n2ncc3c2CCCC3NC(=O)c2cnccn2)cc1C", "note": "(stereo not drawn)", "inhibition": "9.66% (inactive)"},
      {"smiles": "COc1ccc(CN(C)C(=S)Nc2ccc(Cl)cc2Cl)cc1", "inhibition": "2.13% (inactive)"},
      {"smiles": "COc1cc(/C=C/C(=O)OCC(=O)c2ccccc2)cc(OC)c1OC", "inhibition": "20.5% (inactive)"},
      {"smiles": "CN(Cc1ccccc1)CC(O)COc1ccc(CNCc2cc3ccccc3s2)cc1", "note": "(stereo not drawn)", "inhibition": "51.9% (active)"},
      {"smiles": "CC1=C(C)CC(C(=O)NNC(=O)c2csc3c2CCC(C(C)(C)C)C3)C(C(=O)O)C1", "note": "(stereo not drawn)", "inhibition": "7.93% (inactive)"},
      {"smiles": "COc1ccc(CC(=O)N[C@@H]2c3cc(OC)c(OC)cc3C[C@H]2OCc2ccccc2)cc1", "inhibition": "38.6% (inactive)"},
      {"smiles": "CCOc1cc(N2CCOCC2)c(OCC)cc1NC(=O)COc1cccc2cccnc12", "inhibition": "90.6% (active)"},
      {"smiles": "Cc1nc2ccccc2n1CC(=O)N/N=C/c1cccnc1", "inhibition": "25.2% (inactive)"},
      {"smiles": "COc1ccccc1NS(=O)(=O)c1ccc(C(=O)N2CCN(c3ccccc3O)CC2)cc1", "inhibition": "19.3% (inactive)"},
      {"smiles": "O=C(COC(=O)/C=C/c1ccc(Br)o1)Nc1cccc(S(=O)(=O)N2CCOCC2)c1", "inhibition": "26.4% (inactive)"},
      {"smiles": "C/C=C/c1ccc(OCCCCN2CCC(C)CC2)c(OC)c1", "inhibition": "-26% (inactive)"},
      {"smiles": "CCCN=C1N(C)C[C@@H]2[C@@H]3C(=O)N(Cc4ccccc4)C(=O)[C@@H]3[C@](C)(C(=O)OC)N12", "inhibition": "-2.26% (inactive)"},
      {"smiles": "COc1ccc(CC(=O)Nc2sc(Cc3ccccc3)c(C)c2C(N)=O)cc1", "inhibition": "-12.1% (inactive)"},
      {"smiles": "CCN1C(=O)[C@@H]2[C@@H](c3ccc(-c4ccc(OC)cc4)c(OC)c3)N3CCC[C@@]3(C(=O)OC)[C@@H]2C1=O", "inhibition": "28.1% (inactive)"},
      {"smiles": "COc1ccc(-c2nc3cnccn3c2NC2CCCCC2)cc1-c1cccc(Cl)c1", "inhibition": "34.9% (inactive)"},
      {"smiles": "O=S(=O)(Nc1cc(Cl)ccc1N1CCOCC1)c1ccccc1Cl", "inhibition": "1.14% (inactive)"},
      {"smiles": "CCS(=O)(=O)c1ccc(C(=O)NC)c(Cl)c1Cl", "inhibition": "13.4% (inactive)"},
      {"smiles": "COc1ccc(-c2cc3ncccc3cn2)cc1", "inhibition": "-99.3% (inactive)"},
      {"smiles": "CCOC(=O)c1ccc(N2C(=O)CC(N(C)Cc3ccccc3)C2=O)cc1", "note": "(stereo not drawn)", "inhibition": "-7.46% (inactive)"},
      {"smiles": "C#CCOCCOCCOCCNc1nc(N2CCN(C(=O)CCCCCCCCCCNC(=O)[C@H](CCCCN)n3cc(C)nn3)CC2)nc(N2CCN(C(=O)CCCCCCCCCCNC(=O)[C@H](CO)n3cc(CCCSC)nn3)CC2)n1", "inhibition": "52.3% (active)"},
      {"smiles": "Cc1cccn2c(=O)c3cc(C(=O)NCCN4CCOCC4)c(=N)n(Cc4cccnc4)c3nc12", "inhibition": "52.7% (active)"},
      {"smiles": "CCOc1ccccc1NC(=O)Cn1nnc(C(=O)NCc2cccs2)c1N", "inhibition": "61.5% (active)"},
      {"smiles": "COc1ccc(C(=O)Nc2nc(-c3ccc(OC)cc3)c(-c3ccc([N+](=O)[O-])cc3)s2)cc1", "inhibition": "13.4% (inactive)"},
      {"smiles": "Cc1ccc(NN=Nc2nc3c([nH]2)c(=O)n(C)c(=O)n3C)cc1", "inhibition": "-16.4% (inactive)"},
      {"smiles": "O=C(Nc1ccc(C(F)(F)F)cc1)c1cccc(-n2cnnn2)c1", "inhibition": "-13.9% (inactive)"},
      {"smiles": "Fc1ccc(N2N=C(c3cccs3)CC2c2ccco2)c(F)c1", "note": "(stereo not drawn)", "inhibition": "2.13% (inactive)"},
      {"smiles": "COC(=O)C1=C(Nc2ccc(OC)cc2)C=C(C)C(C(=O)OC)C1c1ccc(C)cc1", "note": "(stereo not drawn)", "inhibition": "19.4% (inactive)"},
      {"smiles": "CCC1CCCCN1CCCNC(=O)C1CCC(Cn2c(=O)[nH]c3ccccc3c2=O)CC1", "note": "(stereo not drawn)", "inhibition": "-28.9% (inactive)"},
      {"smiles": "O=C(Nc1cnn(Cc2ccc(Cl)cc2)c1)C1CCCC1", "inhibition": "20.2% (inactive)"},
      {"smiles": "CCn1cc(CN2CCC(C(=O)Nc3cccc(-c4cccc(Cl)c4)c3)CC2)c(C)n1", "inhibition": "86.6% (active)"},
      {"smiles": "COc1ccc(OCC(=O)NNC(=O)C2CCC2)cc1", "inhibition": "4.55% (inactive)"},
      {"smiles": "CCOC(=O)/C(C#N)=C\\c1c(C)cc(C)c(COC(C)=O)c1C", "inhibition": "14.2% (inactive)"},
      {"smiles": "CC1CCCN(C(=O)CN2C(=O)c3ccccc3S2(=O)=O)C1", "note": "(stereo not drawn)", "inhibition": "3.88% (inactive)"},
      {"smiles": "COc1ccccc1CNC(=O)COC(=O)c1cccs1", "inhibition": "-8.99% (inactive)"},
      {"smiles": "CC(C)(C)c1ccc(/C=C/C(=O)Nc2ncccn2)cc1", "inhibition": "-199% (inactive)"},
      {"smiles": "COC(=O)c1cc(OC)ccc1-c1ccc(OC)cc1", "inhibition": "21.1% (inactive)"}
    ]}
  ]
}
